Measurements published in the supplement of paper PMC10849652.
Of roughly 7,900 targets only a part is listed; those with a hit were picked by preference. About 0.6% of all pairs of compound and target were hits. A number with no mark means an inactive call.

Assays:
Assay in all cases: log2 fold change, soluble protein after heating vs DMSO (PISA); higher = thermal stabilisation; K562 cells, 10 uM, 30 min; active = over 0.2 and 3.5 SD of the protein, either way, in both replicates (recomputed)
IRAK-1-4 Inhibitor I = compound: C1COCCN1CCN2C3=CC=CC=C3N=C2NC(=O)C4=CC(=CC=C4)[N+](=O)[O-] [IRAK-1-4 Inhibitor I]
Method in brief: (§1)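 Thermal stability values are relative to control samples and come from duplicates. They are expressed as log2 fold changes. For measurement, K562 cells (2×10^6 cells/mL) received 10 μM compound for 30 min, and aliquots were heated for 3 min over 48°C-58°C, pooled, and extracted at 4°C in PBS with 0.5% NP-40. Soluble protein, the supernatant after 21,000xg for 90 min, was quantified by TMTpro 16plex LC-MS/MS with equalised channel sums.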

ibrutinib = compound: C=CC(=O)N1CCC[C@@H](n2nc(-c3ccc(Oc4ccccc4)cc3)c3c(N)ncnc32)C1 [ibrutinib]
Method in brief: as §1

[1] = compound: CC(=O)c1cnc2ccc(-c3cc(Cl)c(O)c(Cl)c3)nc2c1N[C@H]1CC[C@H](CN(C)C)CC1
Method in brief: as §1

ralimetinib = compound: CC(C)(C)Cn1c(N)nc2ccc(-c3[nH]c(C(C)(C)C)nc3-c3ccc(F)cc3)nc21 [ralimetinib]
Method in brief: as §1

[2] = compound: CC(C)(O)CC(=O)NCCn1ccc2ncnc(Nc3ccc(Oc4cccc(C(F)(F)F)c4)c(Cl)c3)c21
Method in brief: as §1

[3] = compound: CC(C)C1=C2N=C(C=C(N2N=C1)NCC3=CC=CC=C3)NCCCCCCN
Method in brief: as §1

[4] = compound: CC(C)C[C@@H](C=O)NC(=O)[C@H](CC(C)C)NC(=O)[C@H](CC(C)C)NC(=O)OCc1ccccc1
Method in brief: as §1

pinometostat = compound: CC(C)N(C[C@H]1O[C@@H](n2cnc3c(N)ncnc32)[C@H](O)[C@@H]1O)[C@H]1C[C@@H](CCc2nc3cc(C(C)(C)C)ccc3[nH]2)C1 [pinometostat]
Method in brief: as §1

[5] = compound: CC1=C(C(CC(=O)N1)C2=CC=C(C=C2)C(F)(F)F)C(=O)NC3=C(C=C4C(=C3)C=NN4)F
Method in brief: as §1

[6] = compound: CC1=C(C2=C(C=C1)C(=O)C3=CC=CC=C3N2CCCN)C
Method in brief: as §1

UniProt P41440, sequence (P41440 whole entry, looked up): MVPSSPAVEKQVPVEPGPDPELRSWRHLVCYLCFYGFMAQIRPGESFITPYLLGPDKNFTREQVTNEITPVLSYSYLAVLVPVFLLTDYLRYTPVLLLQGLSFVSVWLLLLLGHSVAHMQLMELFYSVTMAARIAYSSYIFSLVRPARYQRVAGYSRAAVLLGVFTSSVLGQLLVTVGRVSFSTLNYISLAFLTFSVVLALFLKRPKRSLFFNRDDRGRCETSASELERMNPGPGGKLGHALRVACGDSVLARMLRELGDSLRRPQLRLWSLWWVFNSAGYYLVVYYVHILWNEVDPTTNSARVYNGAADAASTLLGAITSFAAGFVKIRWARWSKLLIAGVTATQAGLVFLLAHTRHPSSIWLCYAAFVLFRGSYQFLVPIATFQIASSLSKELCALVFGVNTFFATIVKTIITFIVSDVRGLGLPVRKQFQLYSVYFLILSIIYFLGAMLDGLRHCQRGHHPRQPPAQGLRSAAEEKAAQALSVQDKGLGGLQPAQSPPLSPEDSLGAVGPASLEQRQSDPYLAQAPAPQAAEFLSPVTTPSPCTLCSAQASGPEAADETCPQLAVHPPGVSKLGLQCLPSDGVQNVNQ
UniProt Q5TA31, sequence (Q5TA31 whole entry, looked up): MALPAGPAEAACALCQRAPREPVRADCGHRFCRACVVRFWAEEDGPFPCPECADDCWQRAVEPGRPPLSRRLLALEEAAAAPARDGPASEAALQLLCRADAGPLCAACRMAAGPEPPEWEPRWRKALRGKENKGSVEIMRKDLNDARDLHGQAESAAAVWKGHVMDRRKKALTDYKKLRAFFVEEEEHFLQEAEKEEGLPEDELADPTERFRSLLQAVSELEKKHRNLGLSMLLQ
UniProt P51812, sequence (P51812 whole entry, looked up): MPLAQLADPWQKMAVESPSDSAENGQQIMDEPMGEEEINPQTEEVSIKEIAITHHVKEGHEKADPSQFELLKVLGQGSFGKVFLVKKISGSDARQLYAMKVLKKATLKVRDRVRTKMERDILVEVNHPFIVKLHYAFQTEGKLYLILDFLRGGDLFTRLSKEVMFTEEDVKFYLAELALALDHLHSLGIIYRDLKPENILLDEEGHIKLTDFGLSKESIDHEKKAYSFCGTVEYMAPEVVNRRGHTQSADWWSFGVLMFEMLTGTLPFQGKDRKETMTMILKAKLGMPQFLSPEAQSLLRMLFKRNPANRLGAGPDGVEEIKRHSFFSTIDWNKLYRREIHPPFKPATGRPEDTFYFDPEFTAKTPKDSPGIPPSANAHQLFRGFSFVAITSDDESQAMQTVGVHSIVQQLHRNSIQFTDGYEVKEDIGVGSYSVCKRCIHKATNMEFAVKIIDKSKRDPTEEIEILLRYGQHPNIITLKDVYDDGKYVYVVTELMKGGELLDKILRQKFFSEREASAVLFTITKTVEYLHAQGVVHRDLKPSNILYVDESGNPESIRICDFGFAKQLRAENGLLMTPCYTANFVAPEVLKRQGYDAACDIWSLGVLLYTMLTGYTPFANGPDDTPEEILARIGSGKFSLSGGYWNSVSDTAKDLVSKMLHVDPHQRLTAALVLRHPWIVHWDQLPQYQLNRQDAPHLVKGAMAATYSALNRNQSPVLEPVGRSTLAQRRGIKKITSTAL
UniProt Q7Z6E9, sequence (Q7Z6E9 whole entry, looked up): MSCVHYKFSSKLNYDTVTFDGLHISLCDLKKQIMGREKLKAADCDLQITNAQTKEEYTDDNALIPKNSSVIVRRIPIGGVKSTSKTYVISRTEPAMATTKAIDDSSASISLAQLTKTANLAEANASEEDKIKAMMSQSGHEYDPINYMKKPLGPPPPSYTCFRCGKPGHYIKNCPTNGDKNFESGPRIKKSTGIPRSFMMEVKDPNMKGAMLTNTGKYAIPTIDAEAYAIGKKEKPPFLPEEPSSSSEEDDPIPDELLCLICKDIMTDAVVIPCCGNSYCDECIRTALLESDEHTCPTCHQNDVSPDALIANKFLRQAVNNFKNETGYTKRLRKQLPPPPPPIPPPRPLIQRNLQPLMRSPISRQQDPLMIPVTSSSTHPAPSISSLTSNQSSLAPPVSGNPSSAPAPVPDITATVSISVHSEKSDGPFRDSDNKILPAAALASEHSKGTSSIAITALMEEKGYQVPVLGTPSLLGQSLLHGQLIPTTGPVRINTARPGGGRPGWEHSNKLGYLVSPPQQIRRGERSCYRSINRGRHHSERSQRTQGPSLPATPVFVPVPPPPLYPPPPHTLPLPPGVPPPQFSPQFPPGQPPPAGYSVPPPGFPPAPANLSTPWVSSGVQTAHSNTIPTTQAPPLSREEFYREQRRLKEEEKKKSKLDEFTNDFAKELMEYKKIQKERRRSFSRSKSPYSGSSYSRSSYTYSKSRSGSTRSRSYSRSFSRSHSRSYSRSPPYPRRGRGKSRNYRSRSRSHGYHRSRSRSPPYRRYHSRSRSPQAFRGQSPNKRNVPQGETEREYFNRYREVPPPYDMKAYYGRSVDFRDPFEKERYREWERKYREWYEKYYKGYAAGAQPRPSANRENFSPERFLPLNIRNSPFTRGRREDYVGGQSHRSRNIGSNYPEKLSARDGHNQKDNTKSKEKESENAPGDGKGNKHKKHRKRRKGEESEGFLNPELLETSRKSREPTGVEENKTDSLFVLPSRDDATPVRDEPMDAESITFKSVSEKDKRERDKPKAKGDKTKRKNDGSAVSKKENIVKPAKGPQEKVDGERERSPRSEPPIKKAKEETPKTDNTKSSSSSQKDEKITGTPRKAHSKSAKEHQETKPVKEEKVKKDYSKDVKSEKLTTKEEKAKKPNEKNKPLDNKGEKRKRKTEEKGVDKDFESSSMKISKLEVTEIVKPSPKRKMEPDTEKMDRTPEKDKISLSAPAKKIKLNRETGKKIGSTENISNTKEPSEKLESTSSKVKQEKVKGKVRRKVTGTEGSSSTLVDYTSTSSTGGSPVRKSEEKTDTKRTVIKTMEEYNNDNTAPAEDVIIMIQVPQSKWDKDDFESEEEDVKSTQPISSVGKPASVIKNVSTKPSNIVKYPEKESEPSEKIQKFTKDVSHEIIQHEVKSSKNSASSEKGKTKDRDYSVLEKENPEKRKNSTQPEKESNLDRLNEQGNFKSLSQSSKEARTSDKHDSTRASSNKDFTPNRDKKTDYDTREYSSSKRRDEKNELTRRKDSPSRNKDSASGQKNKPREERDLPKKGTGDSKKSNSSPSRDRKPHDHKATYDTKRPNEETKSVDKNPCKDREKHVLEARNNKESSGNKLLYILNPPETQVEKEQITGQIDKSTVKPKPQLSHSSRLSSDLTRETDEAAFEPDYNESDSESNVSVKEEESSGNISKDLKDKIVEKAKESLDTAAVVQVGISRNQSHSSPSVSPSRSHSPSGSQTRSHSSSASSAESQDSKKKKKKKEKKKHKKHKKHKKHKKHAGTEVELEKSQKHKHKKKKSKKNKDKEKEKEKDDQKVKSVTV
UniProt Q13796, sequence (Q13796 whole entry, looked up): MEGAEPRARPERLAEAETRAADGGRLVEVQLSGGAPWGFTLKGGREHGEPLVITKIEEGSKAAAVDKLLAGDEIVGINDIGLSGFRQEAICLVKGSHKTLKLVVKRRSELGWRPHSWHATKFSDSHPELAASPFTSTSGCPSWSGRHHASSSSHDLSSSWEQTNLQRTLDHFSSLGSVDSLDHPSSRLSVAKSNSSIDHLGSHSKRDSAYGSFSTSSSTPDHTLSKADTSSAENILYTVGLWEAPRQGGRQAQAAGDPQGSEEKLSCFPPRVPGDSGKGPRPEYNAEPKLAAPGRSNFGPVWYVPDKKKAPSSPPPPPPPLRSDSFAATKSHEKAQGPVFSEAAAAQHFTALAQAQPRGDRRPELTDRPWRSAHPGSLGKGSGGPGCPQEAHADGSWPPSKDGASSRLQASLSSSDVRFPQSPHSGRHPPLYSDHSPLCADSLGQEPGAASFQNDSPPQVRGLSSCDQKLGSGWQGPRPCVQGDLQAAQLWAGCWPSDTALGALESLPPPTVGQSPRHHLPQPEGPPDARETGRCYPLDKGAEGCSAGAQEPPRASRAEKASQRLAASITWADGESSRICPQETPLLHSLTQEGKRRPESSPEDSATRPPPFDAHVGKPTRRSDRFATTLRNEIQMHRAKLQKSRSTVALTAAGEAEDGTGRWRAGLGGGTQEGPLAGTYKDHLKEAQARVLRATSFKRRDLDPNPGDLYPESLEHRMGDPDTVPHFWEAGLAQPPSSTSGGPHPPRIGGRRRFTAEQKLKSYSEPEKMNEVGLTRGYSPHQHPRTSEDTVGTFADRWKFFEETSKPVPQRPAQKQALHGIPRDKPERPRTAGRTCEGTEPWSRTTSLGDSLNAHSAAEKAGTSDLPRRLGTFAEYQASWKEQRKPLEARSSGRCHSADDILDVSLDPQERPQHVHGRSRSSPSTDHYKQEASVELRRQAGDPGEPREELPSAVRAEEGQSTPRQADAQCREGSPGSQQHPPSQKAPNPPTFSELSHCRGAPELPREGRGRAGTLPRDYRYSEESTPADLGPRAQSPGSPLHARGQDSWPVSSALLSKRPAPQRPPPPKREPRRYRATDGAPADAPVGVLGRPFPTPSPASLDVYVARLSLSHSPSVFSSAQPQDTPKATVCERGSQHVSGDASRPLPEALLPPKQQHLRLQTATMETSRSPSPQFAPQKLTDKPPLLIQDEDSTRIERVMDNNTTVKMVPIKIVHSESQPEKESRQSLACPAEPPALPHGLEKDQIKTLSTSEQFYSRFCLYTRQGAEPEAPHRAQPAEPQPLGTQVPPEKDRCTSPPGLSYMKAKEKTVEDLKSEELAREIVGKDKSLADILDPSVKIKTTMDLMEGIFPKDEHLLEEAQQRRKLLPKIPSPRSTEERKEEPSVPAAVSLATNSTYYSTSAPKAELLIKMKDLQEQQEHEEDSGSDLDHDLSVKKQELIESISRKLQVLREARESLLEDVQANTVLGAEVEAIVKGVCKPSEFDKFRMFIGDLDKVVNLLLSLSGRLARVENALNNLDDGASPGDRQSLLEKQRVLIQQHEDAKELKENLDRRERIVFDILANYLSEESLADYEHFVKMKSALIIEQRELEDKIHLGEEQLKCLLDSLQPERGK
UniProt P35244, sequence (P35244 whole entry, looked up): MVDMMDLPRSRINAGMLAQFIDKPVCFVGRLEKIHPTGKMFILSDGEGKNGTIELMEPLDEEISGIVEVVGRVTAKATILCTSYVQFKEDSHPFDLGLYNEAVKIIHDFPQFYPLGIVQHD

Target	log2 fold change (IRAK-1-4 Inhibitor I)	log2 fold change (ibrutinib)	log2 fold change [1]	log2 fold change (ralimetinib)	log2 fold change [2]	log2 fold change [3]	log2 fold change [4]	log2 fold change (pinometostat)	log2 fold change [5]	log2 fold change [6]
RARS2 (UniProt Q5T160)	0.053	0.003	-0.012	-0.039	-0.081	-0.214	-0.061	-0.032	-0.011	-0.007
RNASEH2A (UniProt O75792)	0	0.008	-0.07	-0.08	-0.029	-0.122	0.074	-0.003	0.001	0.042
RIOK3 (UniProt O14730)	0.087	0.002	0.024	-0.009	-0.083	-0.009	0.021	-0.011	0.019	-0.231 (active)
SEC23A (UniProt Q15436)	0.06	0	0.077	0.026	-0.123	-0.014	-0.006	-0.004	0.024	0.121
ROR2 (UniProt Q01974)	-0.003	-0.014	-0.72 (active)	0.045	-0.058	-0.018	-0.001	0.045	-0.059	0.115
RHOA (UniProt P61586)	0.108	-0.015	0.047	0.251	-0.034	0.063	-0.07	-0.023	0.002	-0.007
RBM4 (UniProt Q9BWF3)	-0.038	-0.023	-0.083	0.099	0.019	-0.136	0.074	0.076	0.007	-0.027
RBBP6 (UniProt Q7Z6E9)	-0.099	-0.082	-0.114	0.02	0.044	-0.089	-0.023	-0.078	-0.021	-0.022
RETSAT (UniProt Q6NUM9)	-0.09	0.042	0.01	0.012	0.178	-0.048	-0.007	-0.012	-0.037	0.059
RPA3 (UniProt P35244)	0.02	0.029	0.016	0.038	-0.097	-0.025	-0.137	0.016	0.063	0.129
RABGAP1L isoform 3 (UniProt Q5R372)	0.057	0.02	0.011	-0.012	-0.206	-0.068	-0.034	-0.006	-0.137	0.055
RPS5 (UniProt P46782)	-0.137	0.045	0.083	0.103	0	-0.015	-0.019	0.091	0.034	-0.551 (active)
RNF187 (UniProt Q5TA31)	0.059	0.045	-0.124	0.039	0.024	0.077	0.424 (active)	-0.075	0.046	-0.226
RAP1GDS1 isoform 5 (UniProt P52306)	-0.044	-0.098	0.04	0.005	-0.114	-0.277 (active)	-0.005	0.067	0.011	0.008
SHROOM2 (UniProt Q13796)	0.236	0.065	0.137		0.009	0.155		-0.182	-0.015	0.072
RPAIN isoform 8 (UniProt Q86UA6)	-0.022	0.034	-0.124	-0.048	0.048		-0.221	0.011		-0.168

Target	log2 fold change (IRAK-1-4 Inhibitor I)	log2 fold change (ibrutinib)	log2 fold change [1]	log2 fold change (ralimetinib)	log2 fold change [2]	log2 fold change [3]	log2 fold change [4]	log2 fold change (pinometostat)	log2 fold change [5]	log2 fold change [6]
RABGAP1L isoform 5 (UniProt Q5R372)	0.04	-0.031	-0.025		-0.057	-0.125		-0.17	-0.297	-0.271
RSPRY1 (UniProt Q96DX4)	0.018	0.027	0.02	-0.019	-0.036	0	0.079	-0.048	0.033	-0.066
RPS13 (UniProt P62277)	-0.096	0.035	0.103	0.13	0.071	-0.031	0.137	0.345	0.035	-0.759 (active)
RNF220 (UniProt Q5VTB9)	0.017	-0.032	-0.02	-0.045	0.021	-0.011	-0.046	-0.076	-0.023	0.004
RNASET2 (UniProt O00584)	0.028	0.042	0	-0.082	0.029	-0.206	-0.004	-0.014	0.045	-0.061
RAPGEF4 (UniProt Q8WZA2)	-0.184	-0.025	-0.022		0.065	0.089		-0.096		0.109
SLC19A1 (UniProt P41440)	0.017	-0.025	-0.034	0.005	-0.061	0.104	0.045	0.052	-0.045	0.073
SH3GL1 (UniProt Q99961)	-0.09	-0.021	-0.059	0.052	-0.097	-0.238	0.013	0.032	0.018	0.037
RAF1 isoform 2 (UniProt P04049)	-0.038	-0.058	-0.263	-0.054	-0.072	-0.12	0.066	0.29		0.09
RPS6KA3 (UniProt P51812)	0.03	-0.048	-0.194	-0.359 (active)	-0.061	-0.076	0.121	0.011	0.01	0.001
RBM12 (UniProt Q9NTZ6)	-0.042	-0.018	-0.135	-0.037	-0.145	-0.237	0.009	-0.043	0.012	-0.007
RRAS2 isoform 4 (UniProt P62070)	0.011	0.097	-0.009	-0.023	0.242	0.077	0.005	-0.034	-0.019	0.077
RETREG3 (UniProt Q86VR2)	0.117	-0.002	-0.01	-0.036	-0.04	-0.167	0.007	0.035	-0.024	-0.016
RAC3 (UniProt P60763)	0.115	0.022	0.104	-0.008	0.032	0.082	-0.009	-0.081	0.003	0.102
RDH11 (UniProt Q8TC12)	0.032	0.067	-0.145	0.059	-0.126	-0.74 (active)	0.117	0.013	-0.028	0.103
